Records with an inconclusive call do not appear. The source made the active and inactive calls. Calls follow the shape of the dose curve; as a rule, active = well fitted activation curve with a large enough effect in the repeat runs; inconclusive = weak or mixed curves; inactive = no such curve, though single readings can be large or run the other way.
The compounds below were run against Nuclear receptor subfamily 1 group I member 2 (Rattus norvegicus) (UniProt Q9R1A7) (assay: Rat pregnane X receptor (rPXR) activation by small molecules, qHTS assay (AID 1346983; also: nearly all actives have a fitted effect of over 20% in size)). Conditions: rPXR luciferase reporter cells, One-Glo luminescence, 24 h; hits give high values.
From the text: National Center for Advancing Translational Sciences [NCATS] NIH Chemical Genomics Center [NCGC] U.S. Environmental Protection Agency [EPA] National Institutes of Environmental Health Sciences [NIEHS] National Toxicology Program [NTP] Assay overview: The Pregnane X receptor (PXR), a ligand activated nuclear receptor plays a critical role in the regulation of genes involved in drug metabolism and transporters. PXR binds xenobiotics and when compounds interact with PXR produces enhanced expression of CYP3A genes. In humans PXR activation and CYP3A4 induction can be problematic due to their interactions with co-medicated drugs and decrease their efficacy or increase their own metabolism. However, there are known species-specific differences with regard to PXR activation that should be taken into account when animal PXR data are extrapolated to humans. A cell based rat PXR (rPXR) assay (developed by Puracyp, Inc., CA) was used to assess the activation of rPXR.
Assay Protocol Summary: rPXR cells were dispensed at 2,000 per well in 5uL of assay medium into white, solid-bottom 1536-well plates using a Multidrop Combi dispenser (Thermo Scientific). The assay plates were incubated at 37 C for 5hr before transferring 23 nL of test compounds dissolved in DMSO and positive control via Pintool station (Wako). The assay plates were incubated at 37 C for 24 hr. Then 5ul One-Glo assay reagent (Promega) was added to each plate by a Flying Reagent Dispenser (FRD, Aurora Discovery) and following 30 min incubation at room temperature, luciferase activity was quantified on a ViewLux plate reader (Perkin Elmer).
% is scaled to controls: 0 for no effect and ±100 for the full control effect.

Chain of Nuclear receptor subfamily 1 group I member 2 (Rattus norvegicus) (Q9R1A7 whole entry, looked up): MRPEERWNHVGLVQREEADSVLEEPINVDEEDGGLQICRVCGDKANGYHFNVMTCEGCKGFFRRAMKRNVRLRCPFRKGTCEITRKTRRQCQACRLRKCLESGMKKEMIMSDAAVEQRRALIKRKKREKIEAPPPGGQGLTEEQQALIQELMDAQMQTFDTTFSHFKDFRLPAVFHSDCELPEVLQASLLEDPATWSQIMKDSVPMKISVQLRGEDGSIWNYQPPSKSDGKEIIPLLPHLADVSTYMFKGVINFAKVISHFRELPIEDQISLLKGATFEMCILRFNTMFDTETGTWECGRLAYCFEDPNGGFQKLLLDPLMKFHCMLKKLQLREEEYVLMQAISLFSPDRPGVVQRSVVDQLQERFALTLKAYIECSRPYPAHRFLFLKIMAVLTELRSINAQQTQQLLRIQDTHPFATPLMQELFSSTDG

Q: How did the max activation turn out when `CCCCCCCCCCCCOCCOCCOCCOCCOCCOCCOCCOCCOCCO` was run?
A: -18.4% (inactive)

Q: Which max activation does the source give for `CCc1oc2ccccc2c1C(=O)c1cc(I)c(O)c(I)c1` here?
A: -8.05% (inactive)

Q: Which max activation does the source give for `O=C(O)c1cc(=O)c2ccccc2o1` here?
A: -0.583% (inactive)

Q: For `CC(C)Cn1cnc2c(N)nc3ccccc3c21`, which max activation is on record?
A: 2.02% (inactive)

Q: For `CCCCCCCCCCCCCC[N+](C)(C)C`, which max activation is on record?
A: -17% (inactive)

Q: With `CC1(C)[C@@H](O)CC[C@]2(C)[C@H]3C(=O)C=C4[C@@H]5C[C@@](C)(C(=O)O)CC[C@]5(C)CC[C@@]4(C)[C@]3(C)CC[C@@H]12` as the compound, how does the max activation read?
A: 1.62% (inactive)

Q: Which max activation does the source give for `CCCCCCCC/C=C\CCCCCCCCN` here?
A: -1.07% (inactive)

Q: `O=C(O)c1cc(-c2ccc(F)cc2F)ccc1O` was tested. Which max activation did it give?
A: -2% (inactive)

Q: `C#CC1(O)CC[C@H]2[C@@H]3CCC4=CCCC[C@@H]4[C@H]3CC[C@@]21C` (stereo not given in full) was tested. Which max activation did it give?
A: -0.183% (inactive)

Q: Which max activation does the source give for `CN1CCC[C@@H]1CCO[C@](C)(c1ccccc1)c1ccc(Cl)cc1` here?
A: 6.7% (inactive)

Q: `CN(C)C(=O)COC(=O)Cc1ccc(OC(=O)c2ccc(N=C(N)N)cc2)cc1` was tested. Which max activation did it give?
A: -2.55% (inactive)

Q: With `Nc1ccc(C(=O)O)c(O)c1` as the compound, how does the max activation read?
A: -0.56% (inactive)

Q: For `CC[N+](CC)(CC)CCOc1ccc(/C=C/c2ccccc2)cc1`, which max activation is on record?
A: -2.42% (inactive)

Q: With `O=C(O)CN(CCN(CC(=O)O)CC(=O)O)CC(=O)O` as the compound, how does the max activation read?
A: -0.541% (inactive)

Q: Which max activation does the source give for `O=c1[nH]c(=O)n([C@H]2C[C@H](O)[C@@H](CO)O2)cc1F` here?
A: -2.43% (inactive)

Q: Which max activation does the source give for `Cc1cc(C)c(/C=C2\C(=O)Nc3ccccc32)[nH]1` here?
A: -0.232% (inactive)

Q: `CC(CCc1ccccc1)NCC(O)c1ccc(O)c(C(N)=O)c1` (stereo not given) was tested. Which max activation did it give?
A: -0.392% (inactive)

Q: For `O[C@@H]([C@H](O)[C@H](O)CBr)[C@H](O)CBr`, which max activation is on record?
A: -0.988% (inactive)

Q: Which max activation does the source give for `Cc1cc(C(C#N)c2ccc(Cl)cc2)c(Cl)cc1NC(=O)c1cc(I)cc(I)c1O` (stereo not given) here?
A: -15.9% (inactive)

Q: `Cc1c(C)c2c(c(C)c1OC(=O)c1cccnc1)CC[C@@](C)(CCC[C@H](C)CCC[C@H](C)CCCC(C)C)O2` was tested. Which max activation did it give?
A: 0.296% (inactive)

Q: Which max activation does the source give for `O=C1CCc2ccc(OCCCCN3CCN(c4cccc(Cl)c4Cl)CC3)cc2N1` here?
A: -4.05% (inactive)

Q: Which max activation does the source give for `Nc1nc2c(ncn2COCCO)c(=O)[nH]1` here?
A: -0.779% (inactive)

Q: How did the max activation turn out when `C#C[C@]1(OC(C)=O)CC[C@H]2[C@@H]3CCC4=C[C@@H](OC(C)=O)CC[C@@H]4[C@H]3CC[C@@]21C` was run?
A: 3.89% (inactive)

Q: `CCCCC(CC)CN1CN(CC(CC)CCCC)CC(C)(N)C1` (stereo not given) was tested. Which max activation did it give?
A: -2.15% (inactive)

Q: With `CCOc1ccc2ccccc2c1C(=O)N[C@@H]1C(=O)N2[C@@H]1SC(C)(C)[C@@H]2C(=O)O` as the compound, how does the max activation read?
A: -0.231% (inactive)

Q: Which max activation does the source give for `CCCCC/C=C\C/C=C\CCCCCCCC(=O)O` here?
A: -4.54% (inactive)

Q: Which max activation does the source give for `Nc1nc(N)nc(-c2cc(Cl)ccc2Cl)n1` here?
A: -2.66% (inactive)

Q: `COc1cccc2c1C(=O)c1c(O)c3c(c(O)c1C2=O)C[C@@](O)(C(C)=O)C[C@@H]3O[C@H]1C[C@H](N)[C@H](O)[C@H](C)O1` was tested. Which max activation did it give?
A: -7.89% (inactive)

Q: Which max activation does the source give for `CCc1cccc(CC)c1NC(=O)CN(CC(=O)O)CC(=O)O` here?
A: -4.1% (inactive)

Q: For `CC(C(=O)O)c1ccc2c(c1)[nH]c1ccc(Cl)cc12` (stereo not given), which max activation is on record?
A: -1.86% (inactive)

Q: With `Cc1cc(C(C)(C)C)cc(C)c1CC1=NCCN1` as the compound, how does the max activation read?
A: -6.02% (inactive)

Q: With `CCCCCCCCCCCCCC[N+](C)(C)Cc1ccccc1` as the compound, how does the max activation read?
A: -5.38% (inactive)

Q: How did the max activation turn out when `COc1c(C)c2c(c(O)c1C/C=C(\C)CCC(=O)OCCN1CCOCC1)C(=O)OC2` was run?
A: -3.72% (inactive)

Q: Which max activation does the source give for `CCCCCCCCCCC[C@@H](C[C@@H]1OC(=O)[C@H]1CCCCCC)OC(=O)[C@H](CC(C)C)NC=O` here?
A: -3.72% (inactive)

Q: With `Cc1cccc(C(=O)O)c1O` as the compound, how does the max activation read?
A: -0.388% (inactive)

Q: For `CC(N=C(NC#N)Nc1ccncc1)C(C)(C)C` (stereo not given), which max activation is on record?
A: -8.82% (inactive)

Q: For `NC[C@H]1O[C@H](O[C@H]2[C@H](O[C@@H]3O[C@H](CO)[C@@H](O)[C@H]3O)C(O)[C@H](N)C[C@@H]2N)[C@H](N)[C@@H](O)[C@@H]1O` (stereo not given in full), which max activation is on record?
A: 3.62% (inactive)

Q: Which max activation does the source give for `Cc1nc(-c2ccc(Cl)cc2)oc1COC(C)(C)C(=O)O` here?
A: -7.31% (inactive)

Q: With `Cc1c(F)c(N2CCNC(C)C2)cc2c1c(=O)c(C(=O)O)cn2C1CC1` (stereo not given) as the compound, how does the max activation read?
A: -0.343% (inactive)

Q: `COC1=C(OC)C(=O)C(CCCCCCCCCCO)=C(C)C1=O` was tested. Which max activation did it give?
A: 4.16% (inactive)
